Assay [1] is described as follows: qHTS for Activators of Parkin Expression: LOPAC Validation Assay (NLuc Reporter) (AID 720572;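 also: 0% = DMSO and 100% = positive control compound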). The method in brief:
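Cells harboring the Parkin-promoter coincidence reporter were treated for 24 h at seven concentrations. NLuc output was measured sequentially after the FLuc channel and scaled between DMSO and positive control values.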
On the technique in general: Quantitative high-throughput screening tests each substance at several concentrations.

Assay [2] has as its target T1, Hexokinase-4 (Homo sapiens) + Glucokinase regulatory protein (Homo sapiens) (UniProt P35557+Q14397). The assay is described as follows: qHTS assay for inhibitors of recombinant human GCK-GKRP interaction: Diaphorase-coupled assay (AID 743205). The method in brief:
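A kinetic fluorescence read (Ex 525/Em 590 nm, every minute for 30 minutes) tracked resorufin from a G6PDH-diaphorase coupled GCK reaction. It contained 10 nM GST-GCK, 10 nM FLAG-GKRP, 5 mM glucose, 0.4 mM ATP in Hepes pH 7.6. Normalized to with/without-enzyme DMSO controls.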

For assay [3], the target named is T1, Hexokinase-4 (Homo sapiens) + Glucokinase regulatory protein (Homo sapiens). Briefly: qHTS assay for inhibitors of recombinant human GCK-GKRP interaction: ADP-Glo assay (AID 743206).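 Also: plate controls were DMSO plus enzyme for no effect and no enzyme for full effect.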 The method in brief:
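Pin-transferred compounds meet a 15 nM GST-GCK/15 nM FLAG-GKRP/2 uM S6P mix (dispense concentrations). ATP is then added to 0.4 mM final with 5 mM glucose, and the reaction runs 60 min at room temperature. ADP is quantified luminescently.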

Assay [4] shares this target. Briefly: qHTS assay for inhibitors of recombinant human GCK-GKRP interaction: HTRF assay (AID 743207).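 Also: 0% = DMSO with GCK present and -100% = DMSO wells lacking GCK.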 The method in brief:
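After 60 min equilibration at room temperature with anti-FLAG XL665 and anti-GST antibodies, FRET ratio (665/615 nm, excitation 320 nm) was read. Proteins: GST-GCK and FLAG-GKRP, each 5 nM, plus 2 uM S6P, pH 7.1 buffer; GCK-free wells define minimum signal.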

Assay [5] is described as follows: Natriuretic polypeptide receptor (hNpr1) antagonism - Pilot counterscreen GloSensor control cell line (AID 1347045; calls by dose curve; also: potency is read from the fitted curve at half-maximal effect). The method in brief: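 HEK293 cGMP-sensor cells; 2% GloSensor reagent 2 h RT; LOPAC compounds in 1:5 titrations 30-50 min; 50 uM SNP 20 min; luminescence pre-read and post-read.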
A general note: A counterscreen serves to expose hits that act by an unwanted route or on another target.

Assay [6] has as its target T2, Tyrosine-protein phosphatase non-receptor type substrate 1 (Homo sapiens) + Leukocyte surface antigen CD47 (Homo sapiens) (UniProt P78324+Q08722). The assay is described as follows: CD47-SIRPalpha protein protein interaction - LANCE assay qHTS validation (AID 1347057; active = well fitted curve in the direction sought with a large enough effect in the signal ratio, with a control signal flat, not every such curve was filed as active; the % refers to the signal ratio; also: series mostly up to about 38 µM; 0% is about no effect). The method in brief:
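Inhibition of soluble CD47/SIRPalpha ectodomain association by titrated compounds, measured as 665/615 nm time-resolved FRET ratio after sequential 30 min room-temperature incubations.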

Assay [7] addresses T2, Tyrosine-protein phosphatase non-receptor type substrate 1 (Homo sapiens) + Leukocyte surface antigen CD47 (Homo sapiens). The assay is described as follows: CD47-SIRPalpha protein protein interaction - HTRF assay qHTS validation (AID 1347058; active = well fitted curve in the direction sought with a large enough effect in the signal ratio, not every such curve was filed as active; the % refers to the signal ratio; also: series mostly up to about 38 µM; 0% is about no effect). The method in brief: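 Soluble extracellular domains (6His-CD47, Avi-tag-biotinylated SIRPalpha) in PBS pH 7.4 with 0.05% IGEPAL CA-630. Compounds were preincubated 30 min at RT with CD47 and anti-His-Eu, then SIRPalpha and SAV-XL665 were added. TR-FRET 665/615 ratio.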
On the technique in general: TR-FRET usually uses a lanthanide donor and a delayed reading to cut background.

The target is the same in assay [8]. The assay is described as follows: CD47-SIRPalpha protein protein interaction - Alpha assay qHTS validation (AID 1347059).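 Also: bead proximity luminescence from CD47 binding SIRPalpha after compound preincubation with SIRPalpha; % is scaled to controls: 0 for no effect and ±100 for the full control effect.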 Put shortly: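 In PBS (pH 7.4) with 0.05% IGEPAL CA-630, compound is preincubated with biotin-Avi-SIRPalpha ectodomain before His-CD47 ectodomain and affinity beads are added. Light-protected room-temperature incubations; AlphaScreen readout.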

For assay [9], the target named is Parathyroid hormone/parathyroid hormone-related peptide receptor (Homo sapiens) (UniProt Q03431). Briefly: qHTS for PTHR1 Agonists: Optimization Screen against the NCGC LOPAC library (AID 1347079).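 Also: GloSensor cAMP luminescence in HEK-293 GP2 cells expressing human PTHR1 with IBMX; 0% is about no effect.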 Put shortly:
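Signal increase flags agonism. GP2 cells, derived from HEK-293, express human PTHR1 and a GloSensor cAMP construct.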

In assay [10] the target is Lysine-specific demethylase 5B (Homo sapiens) (UniProt Q9UGL1). Briefly: Optimization screen for KDM5B Histone Demethylases FDH coupled qHTS against the LOPAC library (AID 1347166). Also: 0% is about no effect. The method in brief: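 KDM5BDeltaAP (200nM final) in 50mM HEPES pH 7.5, 0.01% Tween-20 was preincubated with compound for 10 min at room temperature. A substrate mix of 12.5uM H3K4Me3, 25uM a-ketoglutarate, ascorbate, Fe2+, NAD+ and formaldehyde dehydrogenase was then added. NADH fluorescence (340/450 nm) was read initially and after 30 min.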

A short description of assay [11]: Validation qHTS assay for inhibitors of Activation Induced Cytidine Deaminase (AID): UDG Counterscreen signal (AID 1347427). Also: 0% is about no effect. The method in brief: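 Fluorescence at 560 nm excitation, 665 nm emission reports UDG signal after 250 mM NaOH (2x) addition and 30 min. Enzymes (AID 1 uM, UDG 2 U/mL, at 4/3x) preincubated 10 min with compound, then 4 h with 4x 250 nM DJC20/DJC23 substrate at room temperature.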

For assay [12], the target named is Single-stranded DNA cytosine deaminase (Homo sapiens) (UniProt Q9GZX7). Briefly: Validation qHTS assay for inhibitors of Activation Induced Cytidine Deaminase (AID): AID signal (AID 1347429). Also: % is scaled to controls: 0 for no effect and ±100 for the full control effect. The method in brief: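 AID+UDG coupled FRET deamination; cpds up to 114 uM final; DJC20/DJC23 substrate, 4 hr RT; NaOH stop, 30 min RT; read Ex 540/Em 590.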
Assay [13] is described as follows: Primary qHTS for inhibitors of La Crosse Virus (LACV) - induced cell death in SH-SY5Y cells (AID 1508616).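 Also: top concentration of the series differs between compounds; 0% = infected DMSO wells and 100% = uninfected DMSO wells; higher means more rescue of cells from virus-induced death.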 Put shortly:
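Cytopathicity rescue screen: compounds pinned onto SH-SY5Y cells, which are then infected with LACV (MOI 0.01) and held 6 days at 37C. Percent activity is scaled between infected DMSO control and uninfected DMSO control.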

In assay [14] the target is Calcium and integrin-binding protein 1 (Homo sapiens) (UniProt Q99828). The assay is described as follows: Validation qHTS for Identification of Calcium Integrin Binding protein 1 (CIB1) Competitor (AID 1508618). Also: % is scaled to controls: 0 for no effect and ±100 for the full control effect. The method in brief: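 In this qHTS validation, the LOPAC set (up to 114 uM) was tested for blocking CIB1 binding to a fluorescein-tagged alphaIIb peptide, with FP detection at 480/540 nm.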

Assay [15] can be described thus: Counterscreen qHTS for small molecule stabilizers of the endoplasmic reticulum resident proteome: GLuc-NoTag assay (AID 1508627).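 Also: series mostly up to about 76 µM; 0% = thapsigargin alone and -100% = DMSO vehicle control.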 The method in brief: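 Secreted GLuc lacking the SERCaMP modification is measured in SH-SY5Y cells exposed to compound for 19 h and then to thapsigargin (100 nM, 4 h) to deplete ER calcium; hits retested at 11 concentrations, up to 76.6 uM.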

Assay [16] is described as follows: Cell Viability qHTS for small molecule stabilizers of the endoplasmic reticulum resident proteome (AID 1508629).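 Also: human SH-SY5Y neuroblastoma cells carrying the GLuc-SERCaMP reporter; compound exposure about 46 h in total before the viability read; % is scaled to controls: 0 for no effect and ±100 for the full control effect.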 As to conditions: cell viability counter-screen, 100 nM thapsigargin for final 4 h.
In a further assay the target is Papain (Carica papaya) (UniProt P00784). Briefly: Primary qHTS assay for inhibitors of the protease papain (AID 1645873).
The target in assay [17] is Metallo-beta-lactamase type 2 (Klebsiella pneumoniae) (UniProt C7C422). Briefly: qHTS to identify inhibitors of the New Delhi Metallo-beta-lactamase (NDM): assay validation screen against the NCATS LOPAC Collection (AID 1794843). Put shortly: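 Nitrocefin hydrolysis (50 uM substrate stock) by NDM-1, 2 nM final, was followed by 485 nm absorbance after compound preincubation; buffer was 50 mM HEPES pH 7.0, 1 uM ZnSO4, 0.01% Tween20.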

The target in assay [18] is Glutathione peroxidase 1 (Homo sapiens) (UniProt P07203). The assay is described as follows: Primary qHTS Assay for Inhibitors of Recombinant Selenoprotein Glutathione Peroxidase 1 (GPX1) (AID 1845191). Also: % is scaled to controls: 0 for no effect and ±100 for the full control effect; nearly all actives have a fitted effect of over 65% in size. Put shortly: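 GPX1 10 nM, GR 100 nM, GSH 1 mM, NADPH 0.5 mM, CHP 0.5 mM (final). 30-min cpd preincubation, RT. Ex340/Em450 read t=0, t=15 min.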
The target of assay [19] is Phospholipid hydroperoxide glutathione peroxidase GPX4 (Homo sapiens) (UniProt P36969). Briefly: Primary qHTS Assay for Inhibitors of Recombinant Selenoprotein Glutathione Peroxidase 4 (GPX4) (AID 1845192). Also: series mostly up to about 50 µM; % is scaled to controls: 0 for no effect and ±100 for the full control effect; nearly all actives have a fitted effect of over 65% in size. As to conditions: outcome: dose series up to 50 µM unless noted. Put shortly:
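qHTS, GR-coupled: GPX4 200 nM + cpd 30 min RT → GSH 1 mM, NADPH 0.5 mM, GR 100 nM → CHP 0.5 mM start; fluor 340/450 at t0 and t15 min; no-enzyme wells as control.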

The text below walks through data of PubChem BioAssay (NCATS).

SMILES strings stand for the structures. A number with no mark means an inactive call. Results filed as inconclusive are left out. Calls of active or inactive are those of the source. Unless noted, calls follow the shape of the dose curve; as a rule, active = well fitted curve in the direction sought with a large enough effect; inconclusive = small, poorly fitted or top-dose-only effect, or another doubt; inactive = no such curve, though single readings can be large; an effect the other way counts as inactive or inconclusive.

T1 sequence (P35557 whole entry, looked up): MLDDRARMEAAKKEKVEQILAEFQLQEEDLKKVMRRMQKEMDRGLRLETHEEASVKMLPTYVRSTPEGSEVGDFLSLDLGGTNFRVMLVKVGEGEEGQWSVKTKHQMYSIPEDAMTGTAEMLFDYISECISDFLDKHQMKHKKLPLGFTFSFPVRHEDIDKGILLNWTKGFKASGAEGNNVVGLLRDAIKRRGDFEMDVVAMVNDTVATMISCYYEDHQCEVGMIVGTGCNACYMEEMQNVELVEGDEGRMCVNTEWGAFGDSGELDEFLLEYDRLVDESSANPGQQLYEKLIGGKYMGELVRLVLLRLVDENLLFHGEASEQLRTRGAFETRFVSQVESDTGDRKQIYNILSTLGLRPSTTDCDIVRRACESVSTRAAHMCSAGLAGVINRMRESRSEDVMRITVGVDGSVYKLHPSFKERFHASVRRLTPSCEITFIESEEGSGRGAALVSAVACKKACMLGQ
T1 sequence (Q14397 whole entry, looked up): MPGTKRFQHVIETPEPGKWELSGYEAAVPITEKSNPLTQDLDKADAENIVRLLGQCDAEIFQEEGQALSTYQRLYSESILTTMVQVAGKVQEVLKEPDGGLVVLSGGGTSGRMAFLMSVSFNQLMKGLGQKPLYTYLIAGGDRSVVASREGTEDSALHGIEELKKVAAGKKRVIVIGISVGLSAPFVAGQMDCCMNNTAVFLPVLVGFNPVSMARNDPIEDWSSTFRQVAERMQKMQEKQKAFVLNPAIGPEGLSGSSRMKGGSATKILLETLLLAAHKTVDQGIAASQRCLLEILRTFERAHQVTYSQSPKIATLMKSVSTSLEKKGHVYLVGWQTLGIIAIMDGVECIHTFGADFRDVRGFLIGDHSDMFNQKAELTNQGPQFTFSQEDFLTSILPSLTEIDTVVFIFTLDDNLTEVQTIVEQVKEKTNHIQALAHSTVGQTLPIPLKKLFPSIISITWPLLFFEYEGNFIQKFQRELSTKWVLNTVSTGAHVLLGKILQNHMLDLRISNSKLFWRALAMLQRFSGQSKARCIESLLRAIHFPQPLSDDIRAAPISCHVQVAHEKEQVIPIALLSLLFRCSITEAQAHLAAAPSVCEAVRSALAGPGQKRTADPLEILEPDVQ
T2 sequence (P78324 whole entry, looked up, the tested form may be a part): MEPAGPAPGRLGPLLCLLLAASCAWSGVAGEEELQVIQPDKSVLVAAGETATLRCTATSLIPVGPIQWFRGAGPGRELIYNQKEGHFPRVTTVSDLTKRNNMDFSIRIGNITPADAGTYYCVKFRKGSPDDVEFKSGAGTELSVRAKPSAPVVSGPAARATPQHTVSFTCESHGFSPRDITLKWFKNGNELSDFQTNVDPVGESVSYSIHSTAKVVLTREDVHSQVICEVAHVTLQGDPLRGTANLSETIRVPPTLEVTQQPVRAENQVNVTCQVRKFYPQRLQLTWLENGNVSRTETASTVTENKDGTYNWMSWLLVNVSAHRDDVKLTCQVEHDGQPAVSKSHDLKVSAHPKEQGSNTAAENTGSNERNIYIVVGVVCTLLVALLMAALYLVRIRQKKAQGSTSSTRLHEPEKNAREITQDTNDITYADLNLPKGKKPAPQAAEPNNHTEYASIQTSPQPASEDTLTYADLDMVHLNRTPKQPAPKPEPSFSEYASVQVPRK
T2 sequence (Q08722 whole entry, looked up, the tested form may be a part): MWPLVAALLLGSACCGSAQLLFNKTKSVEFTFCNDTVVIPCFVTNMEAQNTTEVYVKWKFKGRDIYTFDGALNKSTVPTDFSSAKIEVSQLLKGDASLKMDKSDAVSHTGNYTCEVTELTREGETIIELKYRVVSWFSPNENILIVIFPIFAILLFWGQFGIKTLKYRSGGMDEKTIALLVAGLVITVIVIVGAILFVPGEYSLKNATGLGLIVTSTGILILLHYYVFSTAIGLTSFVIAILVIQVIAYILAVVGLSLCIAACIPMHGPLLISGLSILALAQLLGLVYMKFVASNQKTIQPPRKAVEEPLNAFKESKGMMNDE
Parathyroid hormone/parathyroid hormone-related peptide receptor (Homo sapiens), sequence (Q03431 whole entry, looked up): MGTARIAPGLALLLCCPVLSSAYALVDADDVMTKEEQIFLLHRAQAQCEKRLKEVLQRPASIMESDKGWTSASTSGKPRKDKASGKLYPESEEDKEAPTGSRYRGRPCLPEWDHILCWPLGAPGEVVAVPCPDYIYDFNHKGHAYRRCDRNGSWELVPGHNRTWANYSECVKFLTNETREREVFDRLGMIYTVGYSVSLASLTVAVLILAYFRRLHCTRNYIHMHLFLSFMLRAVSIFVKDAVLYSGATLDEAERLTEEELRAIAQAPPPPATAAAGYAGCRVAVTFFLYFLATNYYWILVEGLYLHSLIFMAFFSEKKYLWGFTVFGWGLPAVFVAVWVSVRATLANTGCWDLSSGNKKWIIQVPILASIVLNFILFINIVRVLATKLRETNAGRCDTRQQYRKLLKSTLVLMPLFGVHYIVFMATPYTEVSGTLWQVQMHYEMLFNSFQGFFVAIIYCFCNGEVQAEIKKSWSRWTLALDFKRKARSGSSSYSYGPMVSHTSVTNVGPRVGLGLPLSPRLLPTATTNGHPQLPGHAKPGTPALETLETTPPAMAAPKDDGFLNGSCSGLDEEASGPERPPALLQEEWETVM
Lysine-specific demethylase 5B (Homo sapiens), sequence (Q9UGL1 whole entry, looked up): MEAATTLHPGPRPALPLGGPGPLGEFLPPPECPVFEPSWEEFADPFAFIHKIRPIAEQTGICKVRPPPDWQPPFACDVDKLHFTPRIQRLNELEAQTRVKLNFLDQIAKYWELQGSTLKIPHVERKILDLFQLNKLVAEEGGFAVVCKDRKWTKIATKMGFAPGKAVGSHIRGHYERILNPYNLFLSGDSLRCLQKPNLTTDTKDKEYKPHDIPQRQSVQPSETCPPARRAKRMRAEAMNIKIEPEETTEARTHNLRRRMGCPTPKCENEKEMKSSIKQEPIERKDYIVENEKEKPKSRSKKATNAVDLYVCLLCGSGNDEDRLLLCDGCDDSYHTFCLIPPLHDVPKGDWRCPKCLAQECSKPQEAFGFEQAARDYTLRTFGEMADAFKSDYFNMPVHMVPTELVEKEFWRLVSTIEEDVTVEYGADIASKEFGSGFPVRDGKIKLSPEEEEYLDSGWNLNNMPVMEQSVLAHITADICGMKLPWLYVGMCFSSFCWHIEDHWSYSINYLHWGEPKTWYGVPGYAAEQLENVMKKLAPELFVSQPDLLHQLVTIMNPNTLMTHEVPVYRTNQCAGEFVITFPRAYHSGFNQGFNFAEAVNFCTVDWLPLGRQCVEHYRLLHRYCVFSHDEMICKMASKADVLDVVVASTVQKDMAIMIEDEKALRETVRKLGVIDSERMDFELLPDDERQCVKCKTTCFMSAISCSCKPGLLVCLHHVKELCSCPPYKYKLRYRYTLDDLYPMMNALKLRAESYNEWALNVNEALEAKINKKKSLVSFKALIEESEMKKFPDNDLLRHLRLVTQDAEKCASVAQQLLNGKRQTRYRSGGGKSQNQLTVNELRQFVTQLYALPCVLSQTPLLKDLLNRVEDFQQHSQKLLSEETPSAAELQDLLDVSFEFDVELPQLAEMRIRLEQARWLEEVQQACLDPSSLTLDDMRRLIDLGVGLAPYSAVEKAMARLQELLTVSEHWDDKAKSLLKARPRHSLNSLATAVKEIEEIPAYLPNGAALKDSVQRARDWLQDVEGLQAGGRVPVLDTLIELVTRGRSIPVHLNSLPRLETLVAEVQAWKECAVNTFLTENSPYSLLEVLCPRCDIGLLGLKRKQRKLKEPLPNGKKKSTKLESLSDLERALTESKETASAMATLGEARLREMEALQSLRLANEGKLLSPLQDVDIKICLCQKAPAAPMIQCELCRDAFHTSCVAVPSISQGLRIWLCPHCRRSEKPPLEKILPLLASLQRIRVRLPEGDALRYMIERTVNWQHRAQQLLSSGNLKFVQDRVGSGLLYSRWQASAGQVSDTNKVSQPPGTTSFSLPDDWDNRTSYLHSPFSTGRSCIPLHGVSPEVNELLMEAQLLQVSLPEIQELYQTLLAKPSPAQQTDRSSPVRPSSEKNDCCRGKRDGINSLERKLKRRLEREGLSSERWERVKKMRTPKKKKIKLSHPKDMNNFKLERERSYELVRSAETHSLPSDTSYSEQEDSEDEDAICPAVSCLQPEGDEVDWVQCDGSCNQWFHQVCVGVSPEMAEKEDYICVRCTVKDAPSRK
Phospholipid hydroperoxide glutathione peroxidase GPX4 (Homo sapiens), sequence (P36969 whole entry, looked up): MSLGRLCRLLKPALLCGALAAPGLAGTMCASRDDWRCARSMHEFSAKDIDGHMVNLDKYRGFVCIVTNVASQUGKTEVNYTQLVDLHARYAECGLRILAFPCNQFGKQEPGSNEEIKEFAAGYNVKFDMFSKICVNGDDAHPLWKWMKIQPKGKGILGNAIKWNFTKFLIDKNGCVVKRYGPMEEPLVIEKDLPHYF
Glutathione peroxidase 1 (Homo sapiens), sequence (P07203 whole entry, looked up): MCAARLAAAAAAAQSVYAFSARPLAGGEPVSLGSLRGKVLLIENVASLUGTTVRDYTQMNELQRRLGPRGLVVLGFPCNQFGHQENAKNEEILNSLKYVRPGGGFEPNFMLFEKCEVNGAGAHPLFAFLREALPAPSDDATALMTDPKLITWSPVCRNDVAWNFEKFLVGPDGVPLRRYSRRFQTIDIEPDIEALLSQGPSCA
Single-stranded DNA cytosine deaminase (Homo sapiens), sequence (Q9GZX7 whole entry, looked up): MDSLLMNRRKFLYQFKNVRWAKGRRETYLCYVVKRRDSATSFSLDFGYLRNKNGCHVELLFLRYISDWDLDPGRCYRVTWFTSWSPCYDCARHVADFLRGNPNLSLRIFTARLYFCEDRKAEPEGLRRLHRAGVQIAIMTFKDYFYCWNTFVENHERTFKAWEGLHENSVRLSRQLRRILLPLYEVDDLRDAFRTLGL
Metallo-beta-lactamase type 2 (Klebsiella pneumoniae), sequence (C7C422 whole entry, looked up): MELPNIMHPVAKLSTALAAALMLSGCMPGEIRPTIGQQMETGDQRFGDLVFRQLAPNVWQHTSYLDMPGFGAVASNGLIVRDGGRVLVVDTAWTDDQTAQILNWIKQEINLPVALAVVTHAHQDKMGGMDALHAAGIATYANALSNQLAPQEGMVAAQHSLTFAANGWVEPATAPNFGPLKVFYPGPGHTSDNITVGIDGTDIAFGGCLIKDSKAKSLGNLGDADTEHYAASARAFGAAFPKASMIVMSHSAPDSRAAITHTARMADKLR

Turning to `S=C(Nc1ccccc1)Nc1nccs1`, the compound was classed as inactive in assay [1], in assay [2], in assay [3], in assay [4], in assay [6] and in assay [7]. The result in [9], in assay [10], in assay [11], in assay [13] and in [14] was inactive. Also, the Potency in assay [5] is 13.1 µM (active). Besides, the Potency result (in assay [8]; in assay [12]; in assay [15]; with Papain (Carica papaya); in assay [17]; in assay [18]) was “inactive” in each case. Moreover, in [19], the Potency result is “inactive”. In addition, in assay [16], the max response is -3.94%.
